Measurements as given in PubChem BioAssay (NCI).
This is part of a sample that, as a whole, favours compounds with a hit. Of some 79,000 tested, about 15% had one in any assay. Unmarked numbers belong to inactive results. Cut-off read from the data, not from the text of the source: active = growth inhibition above about 70%; inactive = the rest.

Experiment: NCI Yeast Anticancer Drug Screen. Data for the mlh1 rad18 strain (AID 175)
Details: S. cerevisiae mlh1 rad18 strain growth inhibition; at 50.0 µM; hits give high values
Summary of the method: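 Test agents were incubated with a yeast strain of defined genotype (DNA damage repair defect). Inhibition of growth was derived by comparison with vehicle-exposed cultures.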

SMILES	growth inhibition [%]
O=Cc1ccccc1.[C-]#[O+].[C-]#[O+].[C-]#[O+].[Cr]	15.8
CCCCOCCOC(=O)CCl	14.8
N#Cc1ccccn1	5.9
O=[As](O)(O)CC(Br)CBr (stereo not given)	-3.4
C1CCC(N([P-]P([P-]N(C2CCCCC2)C2CCCCC2)N(C2CCCCC2)C2CCCCC2)C2CCCCC2)CC1.[C-]#[O+].[C-]#[O+].[C-]#[O+].[C-]#[O+].[C-]#[O+].[C-]#[O+].[Fe].[Fe] (stereo not given)	-24.4
CC1CN1C(=O)NCCCCCCNC(=O)N1CC1C (stereo not given)	-28.6
CN(C)[C@@H]1C(=O)C(C(N)=O)=C(O)[C@@]2(O)C(=O)C3=C(O)c4c(O)ccc(Cl)c4[C@@](C)(O)[C@H]3C[C@@H]12	-4.1
C[Si](C)(C)[C@@]1([Se]c2ccccc2)CC[C@@H]1C(=O)c1ccccc1	-23.9
CCC1(CCSC#N)C(=O)NC(=O)NC1=O	3.85
CC1NC1(c1ccccc1)n1ccnc1 (stereo not given)	3.4
O=P(O)(O)c1ccccc1	4.65
O=NN(c1ccccc1)c1ccccc1	34.5
c1ccc(N=PNc2ccccc2)cc1 (stereo not given)	-13.3
[C-]#[O+].[C-]#[O+].[C-]#[O+].[C-]#[O+].[Mo].c1ccc([As](CC[As](c2ccccc2)c2ccccc2)c2ccccc2)cc1	6.6
O=C1NC(=O)C(Cc2ccc3c(c2)OCO3)C(=O)N1	8.15
ClC1CC2CC1C1CNCC21 (stereo not given)	-21
CC(C)C(O)(C(=O)OCC1=CC[N+]2([O-])CCC(O)C12)C(C)O (stereo not given)	-7.3
C1CC[N+]2=C(C1)OCCC2	4.25
O=C(Nc1ccccc1)c1ccc([As](c2ccc(C(=O)Nc3ccccc3)cc2)c2ccc(C(=O)Nc3ccccc3)cc2)cc1	-33.5
CC1N=C(c2ccccc2)C2(c3ccccc3)C(C)N12 (stereo not given)	5.85

SMILES	growth inhibition [%]
COc1ccc2c(c1)c(CC(C)[N+](=O)[O-])c(C)n2Cc1ccccc1 (stereo not given)	6.9
C(=C\C1CC2CCCN2O1)/c1ccccc1 (stereo not given)	11.2
CCOP(=O)(OCC)/C(C#N)=C/c1cccn1C	-7.35
CC[C@@H]1C[C@H]2CC3c4[nH]c5ccc(O)cc5c4CCN(C2)C31	5.6
Oc1c(Cl)cccc1Cl	3.4
CCCCCC(N)CC(=O)O (stereo not given)	9.85
CCOP(=S)(OCC)OP(=S)(OCC)OCC	-42.1
O=C1NC(=O)C2(CCOCC2)C(=O)N1	0.15
O=[P+](O)c1cccnc1	13.8
O=C1NC(=O)C(CCO)(c2ccccc2)C(=O)N1	-4.15
CC(Br)CN(CC(C)Br)c1ccc(-c2ccccc2)cc1 (stereo not given)	21.7
C[N+](C)(Cc1ccc([N+](=O)[O-])cc1)c1ccc(N(CCCl)CCCl)cc1	10.8
CCC1(CCO)C(=O)NC(=O)NC1=O	-2.7
O=C(Cc1ccc2c(c1)OCO2)c1cn(C(=O)Cc2ccc3c(c2)OCO3)c2ccccc12	26.4
c1ccc([As](c2ccccc2)c2ccccc2)cc1	5.05
COc1cc2c(cc1OC)-c1c3c(cc4c1[C@H](C2)N(C)CC4)OCO3	-25.5
CS(=N)(=O)CCC(N)P(=O)(O)O (stereo not given)	-27.9
NCC(=O)c1ccc(O)c(O)c1	-8.55
CC([Se])=Nc1ccc(Br)cc1	9.1
CC(=O)C1CCC2C3CCC4CC(O)CCC4(C)C3CCC12C (stereo not given)	-7.3
